Active and inactive are the calls of the source.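 The calls were made as follows: active = high combined rank on largest and smallest cell-count-weighted shift across three tests, rank score above 45, floors 50 and 25 (some results past the limit were not filed as active); inactive = the rest.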
Assay: LNCaP granularity increase inducers, single-point recheck – cell-based, side scatter shift, flow cytometry, confirmation (AID 1069);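 also: LNCaP human prostate cancer cells in low-serum medium with charcoal-stripped FBS; percent of cells with raised granularity gated so DMSO controls show 10%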
Details: LNCaP differentiation, 4 d, stronger effect = higher value

SMILES | side scatter shift (at 100 µM) | side scatter shift (side scatter shift, at 10 µM)
CN(CC(O)COc1ccc(OCC(O)CN(C)C2CCCCC2)cc1)C1CCCCC1 (stereo not drawn) | 49.4% (active) | 8.9%
CCC(C(=O)Nc1ccccc1OC)n1c(C(=O)OC)cc2ccsc21 (stereo not drawn) | 12.2% (inactive) | 2.5%
N#C/C(=C\c1ccc(O)c(O)c1)C(=O)NCCCc1ccccc1 | 28.9% (inactive) | 7.05%
CCN(CCNC(=O)C1CCN(Cc2nc(-c3cccc(Cl)c3)oc2C)CC1)c1ccccc1 | 66.7% (inactive) | 31.2%
CC1CCCCN1CCNC(=O)c1ccc2c(=O)n(CCc3ccccc3)c(=O)[nH]c2c1 (stereo not drawn) | 59.5% (active) | 18.2%
CCOC(=O)N1CCC(=C2c3ccc(Cl)cc3CCc3cccnc32)CC1 | 28.6% (inactive) | 6.25%
CCN(CC)CCCNC(=O)c1cc2c(-c3ccc(Cl)cc3)nn(C)c2s1 | 61.5% (active) | 81.5%
O=C(NCC(c1cccnc1)N1CCOCC1)c1cccc(Cl)c1 (stereo not drawn) | 11.4% (inactive) | 13.9%
COc1ccc(-c2coc3c(CN4CCCCC4)c(O)c(CN4CCCCC4)c(O)c3c2=O)cc1 | 28.6% (inactive) | 3.3%
O=C1c2ccccc2C(Nc2ccc3c(c2)OCO3)N1Cc1ccc2c(c1)OCO2 (stereo not drawn) | 23.6% (inactive) | 6.65%
CCN1CCCC1CNC(=O)C1CCN(Cc2nc(-c3cccc(Br)c3)oc2C)CC1 (stereo not drawn) | 6.3% (active) | 60.2%
Cc1ccc(S(=O)(=O)NCCCCC(NC(=O)OC(C)(C)C)C(=O)O)cc1 (stereo not drawn) (tested in a mixture with another compound) | 8.9% (inactive) | 5.45%
Cc1oc(-c2ccccc2F)nc1CN1CCC(C(=O)NC2CC2)CC1 | 13.5% (inactive) | 2.4%
Cc1cc(C)nc(N2CCC(C(=O)Nc3ccc(Oc4ccccc4)cc3)CC2)n1 | 44.1% (inactive) | 3.05%
Cc1oc(-c2ccccc2F)nc1CN1CCC(C(=O)NC2CCCCCCC2)CC1 | 16.7% (inactive) | 9.45%
CCn1c(=O)cc(SCC(=O)N2CCN(C3CCCCC3)CC2)c2ccccc21 | 16.7% (inactive) | 6.55%
Cc1cc(N2CCN(C)CC2)nc2ccc(NC(=O)c3ccc(Br)o3)cc12 | 0% (active) | 56.4%
COc1ccc(-c2cc(C(=O)NCc3ccc(Cl)cc3)no2)cc1OC | 28.5% (inactive) | 7.15%
Cc1nc2c3cnn(-c4ccccc4)c3ncn2n1 | 5% (inactive) | 1.75%
Cc1oc(-c2cccc(Cl)c2)nc1CN1CCC(C(=O)NCCCN2CCCC2=O)CC1 | 15.1% (inactive) | 2.65%
COc1ccc(-c2ccc(-c3nnn(CC(C)=O)n3)cc2)cc1 | 11.7% (inactive) | 2.95%
CCOc1ccc(-n2cc(C(=O)N3CCC(C)CC3)c3cc(OC)c(OC)cc3c2=O)cc1 | 16.3% (inactive) | 18.7%
CCOC(=O)c1ccc(NC(=O)Nc2ccc3c4c(cccc24)C(=O)N3CC)cc1 | 34.3% (inactive) | 8.75%
CCCCC(=O)NCCc1ccc(S(N)(=O)=O)cc1 | 12.6% (inactive) | 11.9%
O=C(NCCCN1CCN(c2cccc(Cl)c2)CC1)c1nc(-c2ccncc2)no1 | 36.1% (inactive) | 2.15%
CCn1c(=O)cc(SCC(=O)NCCCN2CCN(c3ccc(F)cc3)CC2)c2ccccc21 | 14.3% (inactive) | 21.6%
Cc1cc2c(=O)n(CC(=O)N3CCN(c4ccccc4)CC3)cnc2s1 | 30.4% (inactive) | 5.8%

SMILES | side scatter shift (at 100 µM) | side scatter shift (side scatter shift, at 10 µM)
COc1ccc(-c2noc(-c3cc(Cl)ccc3Cl)n2)cc1OC | 49.4% (inactive) | 7.6%
Cc1ccc(OCC(O)Cn2c(=N)n(CCN3CCCCC3)c3ccccc32)cc1 (stereo not drawn) | 23.1% (active) | 65.5%
Cc1oc(-c2cccc(Cl)c2)nc1CN1CCC(C(=O)NCc2cccnc2)CC1 | 28.9% (inactive) | 8.3%
C=CCn1c(=N)n(CC(O)COc2ccc(OC)cc2)c2ccccc21 (stereo not drawn) | 18.9% (inactive) | 10.9%
COc1ccc(Cl)c(N2CCN(CCCNC(=O)Nc3ccc(C)cc3)CC2)c1 | 26.3% (inactive) | 12%
CCOC(=O)N1CCN(C(=O)C2CCCN(Cc3nc(-c4ccc(Cl)cc4)oc3C)C2)CC1 (stereo not drawn) | 20% (inactive) | 4.15%
CC(C)CCNC(=O)C1CCN(c2nc3ccccc3o2)CC1 | 28.8% (inactive) | 7.65%
Cc1oc(-c2ccccc2F)nc1CN1CCC(C(=O)NCCC2=CCCCC2)CC1 | 29.4% (inactive) | 17.8%
CCN(CCNC(=O)C1CCCN(Cc2nc(-c3ccc(OC)cc3)oc2C)C1)c1ccccc1 (stereo not drawn) | 27.8% (inactive) | 35.5%
CCc1ccc(-c2nc(CN3CCC(C(=O)N4CCN(c5ccccc5)CC4)CC3)c(C)o2)cc1 | 44.4% (inactive) | 19.8%
CC1(C)CC(=O)c2cc(OCC(=O)NCCCN3CCN(c4ccc(F)cc4)CC3)ccc2O1 | 5.9% (inactive) | 15.1%
Cc1ccc2c(c1)c1c(n2CC(O)CNC(CO)(CO)CO)CCCC1 (stereo not drawn) | 34.3% (inactive) | 12.4%
N#CC1=C(N)OC2=C(C(=O)CCC2)C1c1ccc(OC(=O)N2CCOCC2)cc1 (stereo not drawn) | 7.8% (inactive) | 2.45%
CCOC(=O)N1CCN(C(=O)Cc2ccc(-n3c(=O)[nH]c4ccccc4c3=O)cc2)CC1 | 6.3% (inactive) | 2.6%
CCOc1ccc2ccccc2c1C(=O)N1CCN(c2ccccc2)CC1 | 21.1% (inactive) | 1.7%
CC(C)(O)c1cn(-c2nonc2N)nn1 | 10.4% (inactive) | 5.4%
Cn1c(C(=O)NCCCN2CCN(c3ccccc3F)CC2)cc2c(=O)[nH]c3ccccc3c21 | 33.3% (inactive) | 11.1%
COc1ccc(NC(=O)NCCCN2CCN(c3cc(C)ccc3C)CC2)cc1 | 0% (inactive) | 7.1%
CN(CCNC(=O)C1CC(=O)N(c2ccc(F)c(Cl)c2)C1)Cc1ccccc1 (stereo not drawn) | 62% (active) | 3.65%
O=C(Nc1nc(-c2ccccc2)cs1)C1CCCCN1S(=O)(=O)c1ccccc1 (stereo not drawn) | 0.4% (inactive) | 4.75%
Cc1ccccc1OCc1nc(-c2ccc(NC(=O)c3ccc4c(c3)OCO4)cc2)no1 | 32.3% (inactive) | 4.6%
CN1C(=O)c2ccc(S(=O)(=O)c3ccc(C(=O)O)cc3)cc2C1=O | 7.2% (inactive) | 5.75%
CCOC(=O)N1CCN(C(=O)CN(c2cccc(C(F)(F)F)c2)S(=O)(=O)c2ccccc2)CC1 | 11.7% (inactive) | 5.4%
COc1ccc(CC(=O)Nc2ccc(-c3nnc(-c4ccc(C)cc4)o3)cc2)cc1 | 33.3% (inactive) | 6.65%
CCn1c(C(=O)NCCCN2CCc3ccccc3C2)cc2sccc21 | 12.5% (inactive) | 14.8%
COc1ccc2nc3oc(C(=O)NCc4cccs4)cc3cc2c1 | 3.9% (inactive) | 3.9%
c1ccc(OCCCn2nnc(-c3cccnc3)n2)cc1 | 15.4% (inactive) | 3.1%

SMILES | side scatter shift (at 100 µM) | side scatter shift (side scatter shift, at 10 µM)
Cc1cccc(-c2nsc(SCC(=O)Nc3nccs3)n2)c1 | 68.1% (active) | 6.2%
Cc1cc(=O)n2nc(N3CCCC(C(=O)NCc4ccco4)C3)sc2n1 (stereo not drawn) | 7.4% (inactive) | 4.75%
Cn1c(=O)[nH]c(=O)c2c1nc(Br)n2CCCSc1nc2ccccc2o1 | 0% (inactive) | 8%
Cc1ccc(C)c(N2CCN(CCCNC(=O)Cn3cc4c(n3)CCC(C)C4)CC2)c1 (stereo not drawn) | 20% (inactive) | 25.6%
CCOC(=O)Cn1nc(-c2ccc(Cl)cc2)cc1N | 11.4% (inactive) | 4.7%
COc1ccc2cc3c(N)nn(C(=O)Cc4ccccc4OC)c3nc2c1 | 20% (inactive) | 8.05%
Cc1ccccc1-c1nc(CN2CCC(C(=O)NCC3CCCO3)CC2)c(C)o1 (stereo not drawn) | 22.5% (inactive) | 7.1%
CCOc1cccc(-c2nnc3n2N=C(c2cc(OC)ccc2OC)CS3)c1 | 0% (inactive) | 14.1%
Cc1oc(-c2ccc(Cl)cc2)nc1CN1CCC(C(=O)N2CCc3ccccc3C2)CC1 | 44.4% (inactive) | 17%
Cc1noc(/C=C/c2ccco2)c1S(=O)(=O)N1CCC(C(=O)N2CCc3ccccc3C2)CC1 | 54.6% (active) | 7.3%
CCn1c(=O)cc(OCC(=O)NCCCN2CCN(c3cccc(Cl)c3)CC2)c2ccccc21 | 40% (inactive) | 18.3%
O=C(NCC1CCCO1)C1CC(c2ccc(Cl)c(Cl)c2)=NO1 (stereo not drawn) | 8.2% (inactive) | 2.4%
Cc1ccc2c(c1)NC(=O)C(CC(=O)NCCCN1CCN(c3cc(C)ccc3C)CC1)O2 (stereo not drawn) | 30.1% (inactive) | 2.95%
O=C(CSc1nc2sc3c(c2c(=O)n1-c1ccccc1)CCCC3)NCc1ccco1 | 24% (inactive) | 4.3%
Cc1ccccc1-c1nc(CN2CCCC(C(=O)NCCCN3CCOCC3)C2)c(C)o1 (stereo not drawn) | 72.4% (active) | 12.8%
Cc1ccc(Cn2c(C(=O)NCCCN3CCOCC3)cc3sccc32)cc1 | 20.1% (inactive) | 10.8%
CCn1c(=O)cc(OCC(=O)O)c2ccccc21 | 31.8% (inactive) | 6.7%
CCN1CCN(c2ncc(C(=O)Nc3cc(Cl)c(OC)cc3OC)c3ccccc23)CC1 | 53.7% (inactive) | 19.2%
Cc1nnc(NCc2n[nH]c(=O)c3ccccc23)c2ccccc12 | 46.8% (inactive) | 6.5%
O=C(Cn1c(=O)[nH]c2ccsc2c1=O)NC1CCCCCC1 | 2.5% (inactive) | 5.85%
COc1ccc(-n2cc(-c3ccccc3)c3c(N4CCN(CCO)CC4)ncnc32)cc1 | 33.3% (inactive) | 9.55%
CC(C)n1c(=S)[nH]c2c1c(=O)[nH]c(=O)n2C | 8.1% (inactive) | 2.4%
COCCn1cc(C(=O)N2CCCC(C)C2)c2c3ccccc3n(C)c2c1=O (stereo not drawn) | 22.8% (inactive) | 3.2%
Cc1ccc2c(c1)c1c(n2CC(O)Cn2c(C)nc3ccccc32)/C(=N\O)CCC1 (stereo not drawn) | 18.8% (inactive) | 10.1%
Cc1ccccc1-c1nc(CN2CCC(C(=O)N3CCN(c4ccccn4)CC3)CC2)c(C)o1 | 24.7% (inactive) | 12.9%
